Experimental data as given in PubChem BioAssay (Tox21).
Values joined by “and” are separate entries in the source; they are usually repeats but may differ in a detail not shown here. Equal entries are not always repeated. Unmarked numbers belong to inactive results. Active and inactive are the calls of the source. Unless noted, the call rests on the fitted dose curve; in most records, active means well fitted curve in the direction sought with a large enough effect in the repeat runs; inconclusive means weak or mixed curves; inactive means no such curve, though single readings can be large; an effect the other way counts as inactive or inconclusive.

Assays:
[1] = qHTS assay to identify small molecule antagonists of the glucocorticoid receptor (GR) signaling pathway - cell viability counter screen (AID 720693); further: nearly all actives have a fitted effect of over 55% in size; further: potency means the concentration at half of the fitted maximal effect
[2] = qHTS assay for identifying genotoxic compounds that show differential cytotoxicity against isogenic chicken DT40 cell lines with known DNA damage response pathways - wild type cell line (AID 743012); further: nearly all actives have a fitted effect of over 60% in size; further: potency means the concentration at half of the fitted maximal effect
In short: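 Cytotoxicity in repair-proficient parental chicken DT40 cells serves as the comparator for Rad54/Ku70- and Rev3-deficient lines. Cells were exposed to compounds for 40 h at 37 C/5% CO2, and ATP-based luminescence (CellTiter-Glo) measured viability.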

[3] = qHTS assay for identifying genotoxic compounds that show differential cytotoxicity against isogenic chicken DT40 cell lines with known DNA damage response pathways - Rev3 mutant cell line (AID 743014); further: nearly all actives have a fitted effect of over 55% in size; further: potency means the concentration at half of the fitted maximal effect
[4] = qHTS assay for identifying genotoxic compounds that show differential cytotoxicity against isogenic chicken DT40 cell lines with known DNA damage response pathways - Rad54/Ku70 mutant cell line (AID 743015); further: nearly all actives have a fitted effect of over 60% in size; further: potency means the concentration at half of the fitted maximal effect
[5] = qHTS assay to identify small molecule antagonists of the androgen receptor (AR) signaling pathway - cell viability counter screen (AID 743033; further: nearly all actives have a fitted effect of over 45% in size; further: potency means the concentration at half of the fitted maximal effect)
[6] = qHTS assay to identify small molecule antagonists of the thyroid receptor (TR) signaling pathway - cell viability counter screen (AID 743064); further: nearly all actives have a fitted effect of over 50% in size; further: potency means the concentration at half of the fitted maximal effect
In short: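 In rat pituitary GH3.TRE-Luc reporter cells co-exposed to compound and 1 nM T3 for 23.5 h, cytotoxicity was assessed with CellTiter-Fluor in the same wells, read by fluorescence.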

[7] = qHTS assay to identify small molecule antagonists of the thyroid receptor (TR) signaling pathway (AID 743065); further: nearly all actives have a fitted effect of over 55% in size; further: potency means the concentration at half of the fitted maximal effect
In short: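 GH3.TRE-Luc rat pituitary cells carrying two TR response elements driving luciferase were plated for 4 h, given compound plus 1 nM T3 (final), and incubated 23.5 h at 37 C. ONE-Glo luminescence measured reporter inhibition; CellTiter-Fluor fluorescence tracked cytotoxicity.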

[8] = tested on: thyroid hormone receptor (rat, GH3 cells); experiment: qHTS assay to identify small molecule agonists of the thyroid receptor (TR) signaling pathway (AID 743066; calls by dose curve)
[9] = qHTS assay to identify small molecule antagonists of the estrogen receptor alpha (ER-alpha) signaling pathway - cell viability counter screen (AID 743074; calls by dose curve;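 further: HEK293 cells carrying ER-alpha-UAS-bla reporter stimulated with 17beta-estradiol; nearly all actives have a fitted effect of over 45% in size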; further: potency means the concentration at half of the fitted maximal effect)
[10] = qHTS assay to identify small molecule antagonists of the estrogen receptor alpha (ER-alpha) signaling pathway using the BG1 cell line - cell viability counter screen (AID 743081);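 further: compound given together with 17beta-estradiol as the ER stimulus; nearly all actives have a fitted effect of over 45% in size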; further: potency means the concentration at half of the fitted maximal effect
[11] = qHTS assay to identify aromatase inhibitors - cell viability counter screen (AID 743084);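 further: cells stimulated with testosterone during compound exposure; nearly all actives have a fitted effect of over 55% in size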; further: potency means the concentration at half of the fitted maximal effect
[12] = qHTS assay to identify small molecule antagonists of the androgen receptor (AR) signaling pathway using the MDA cell line - cell viability counter screen (AID 743041; further: nearly all actives have a fitted effect of over 45% in size; further: potency means the concentration at half of the fitted maximal effect)
In short: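 In this qHTS counter assay, fluorescence intensity after CellTiter-Fluor addition indicated viability of MDA-kb2 AR-luc cells given compounds and R1881 for 16 h at 37C.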

[13] = target: Aromatase (Homo sapiens) (UniProt P11511); experiment: qHTS assay to identify aromatase inhibitors (AID 743083); further: nearly all actives have a fitted effect of over 55% in size; further: potency means the concentration at half of the fitted maximal effect
Chain of Aromatase (Homo sapiens) (P11511 whole entry, looked up): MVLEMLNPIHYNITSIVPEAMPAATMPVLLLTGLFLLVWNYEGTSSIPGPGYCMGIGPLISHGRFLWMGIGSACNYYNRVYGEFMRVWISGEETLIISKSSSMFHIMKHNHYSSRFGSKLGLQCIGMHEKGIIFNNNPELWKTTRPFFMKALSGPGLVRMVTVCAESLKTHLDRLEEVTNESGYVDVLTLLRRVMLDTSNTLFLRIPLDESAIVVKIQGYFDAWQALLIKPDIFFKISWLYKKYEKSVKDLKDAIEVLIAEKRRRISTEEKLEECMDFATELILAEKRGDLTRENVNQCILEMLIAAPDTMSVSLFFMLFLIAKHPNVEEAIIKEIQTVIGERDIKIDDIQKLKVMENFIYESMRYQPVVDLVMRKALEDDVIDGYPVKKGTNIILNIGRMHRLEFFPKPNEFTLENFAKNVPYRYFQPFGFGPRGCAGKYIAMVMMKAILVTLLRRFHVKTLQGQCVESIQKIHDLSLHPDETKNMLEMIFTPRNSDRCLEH

[14] = target: Estrogen receptor (Homo sapiens) (UniProt P03372); experiment: qHTS assay to identify small molecule antagonists of the estrogen receptor alpha (ER-alpha) signaling pathway (AID 743069; active means well fitted curve in the direction sought with a large enough effect in the signal ratio in the repeat runs, not every such curve was filed as active; inconclusive means weak or mixed curves, or effect the other way; inactive means no such curve, though single readings can be large or run the other way; the % refers to the signal ratio; further: potency means the concentration at half of the fitted maximal effect)
Chain of Estrogen receptor (Homo sapiens) (P03372 whole entry, looked up): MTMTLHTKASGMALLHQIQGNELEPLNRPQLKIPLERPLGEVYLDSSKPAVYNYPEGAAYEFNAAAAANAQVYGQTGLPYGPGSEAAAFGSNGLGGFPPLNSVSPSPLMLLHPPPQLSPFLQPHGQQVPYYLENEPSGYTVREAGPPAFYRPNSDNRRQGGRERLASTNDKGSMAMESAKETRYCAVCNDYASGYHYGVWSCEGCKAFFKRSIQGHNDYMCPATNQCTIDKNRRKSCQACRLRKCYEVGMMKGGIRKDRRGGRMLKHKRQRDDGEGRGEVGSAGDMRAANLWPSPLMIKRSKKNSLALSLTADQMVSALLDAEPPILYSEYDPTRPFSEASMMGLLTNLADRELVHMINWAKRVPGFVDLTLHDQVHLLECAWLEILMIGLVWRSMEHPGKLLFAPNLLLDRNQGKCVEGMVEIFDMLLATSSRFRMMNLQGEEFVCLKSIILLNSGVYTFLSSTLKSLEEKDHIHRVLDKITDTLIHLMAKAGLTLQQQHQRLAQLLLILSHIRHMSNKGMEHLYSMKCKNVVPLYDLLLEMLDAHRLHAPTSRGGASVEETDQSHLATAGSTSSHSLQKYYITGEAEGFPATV
In short: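 A 17beta-estradiol challenge was applied right after compound transfer to ER-alpha-UAS-bla HEK293 cells previously kept in charcoal-stripped serum. Plates stood 18 hr at 37C and 5% CO2; fluorescence was read following 2 hr FRET substrate loading at room temperature.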

[15] = target: Estrogen receptor (Homo sapiens) (UniProt P03372); experiment: qHTS assay to identify small molecule agonists of the estrogen receptor alpha (ER-alpha) signaling pathway (AID 743075; calls by dose curve;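 further: HEK293 GripTite cells with ER-alpha and UAS-driven beta-lactamase reporter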); settings: HEK293 ER-alpha-UAS-bla, beta-lactamase FRET ratio, 18 h; activation: at 70.1 µM (top of the series)
[16] = target: Estrogen receptor (Homo sapiens) (UniProt P03372); experiment: qHTS assay to identify small molecule agonists of the estrogen receptor alpha (ER-alpha) signaling pathway using the BG1 cell line (AID 743079); settings: BG1Luc4E2 cells, ERE-luciferase agonist, 22 h; further: nearly all actives have a fitted effect of over 20% in size
[17] = qHTS assay to identify small molecule antagonists of the estrogen receptor alpha (ER-alpha) signaling pathway using the BG1 cell line (AID 743080; calls by dose curve;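 further: BG1 cells stimulated with 17beta-estradiol alongside compound; nearly all actives have a fitted effect of over 25% in size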; further: potency means the concentration at half of the fitted maximal effect)
In short: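 BG1Luc4E2, endogenous ER-alpha, 4xERE-luc; 5 d charcoal-stripped FBS, phenol red free; 24 h plating; cpd + 17beta-estradiol 21.5 h, 37 C/5% CO2; CellTiter-Fluor viability 30 min, then ONE-Glo luciferase 30 min RT.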
On the % scale 0 is the no-effect control and ±100 the full control effect.

Row | Compound | Potency [1] | Potency [2] | Potency [3] | Potency [4] | Potency [5] | Potency [6] | Potency [7] | Potency [8] | Potency [9] | Potency [10] | Potency [11] | Potency [12] | Potency [13] | Potency [14] | Potency [15] | activation ([16]; at 70.3 µM (top of the series)) [%] | Potency [17] | activation ([16]; at 32.5 µM (top of the series)) [%]
1 | O=C(OC[C@H]1O[C@@H](OC(=O)c2cc(O)c(O)c(OC(=O)c3cc(O)c(O)c(O)c3)c2)[C@H](OC(=O)c2cc(O)c(O)c(OC(=O)c3cc(O)c(O)c(O)c3)c2)[C@@H](OC(=O)c2cc(O)c(O)c(OC(=O)c3cc(O)c(O)c(O)c3)c2)[C@@H]1OC(=O)c1cc(O)c(O)c(OC(=O)c2cc(O)c(O)c(O)c2)c1)c1cc(O)c(O)c(OC(=O)c2cc(O)c(O)c(O)c2)c1 | 16.9 µM (active) | 5.96 µM (active) | 10.6 µM (active) and 16.5 µM (active) | 11.9 µM (active) | 19 µM (active) | 3.35 µM (active) and 16.5 µM (active) | 3.76 µM (active) and 16.5 µM (active) | inactive | 6.74 µM (active) | 21.1 µM (active) | 18.8 µM (active) | – | – | – | – | – | – | –
2 | CCN(C(=O)c1cc(C)cc(OC[C@H](C)Nc2ccncc2)c1)C(C)C | inactive | 19.1 µM (active) | 19.1 µM (active) | 17 µM (active) | inactive | – | – | inactive | inactive | inactive | inactive | inactive | inactive | – | – | – | – | –
3 | CCCCCCCCCCCCCCCS(=O)(=O)Oc1ccccc1 | inactive | inactive | inactive | inactive | inactive | inactive | inactive | inactive | inactive | inactive | inactive | – | inactive | inactive | inactive | -9.91 | inactive | –
4 | COc1ccc(CN2CCN(C(c3ccc(F)cc3)c3ccc(F)cc3)CC2)c(OC)c1OC | inactive | 3.76 µM (active) | 5.96 µM (active) | 6.68 µM (active) | 23.9 µM (active) | 11.9 µM (active) | 13.3 µM (active) | – | 26.8 µM (active) | – | – | – | inactive | – | – | – | – | –
5 | CCCCCCCCCCCCCCCC[N+](C)(C)CCN(Cc1ccc(OC)cc1)c1ncccn1 | inactive | 1.6 µM (active) | 2.02 µM (active) | 2.27 µM (active) | inactive | 11.4 µM (active) | – | – | – | inactive | inactive | inactive | 12.7 µM (active) | inactive | inactive | – | – | -16.9
6 | CCCCCCCC[P+](CCCCCCCC)(CCCCCCCC)CCCCCCCC | 6.13 µM (active) | 5.42 µM (active) | 5.42 µM (active) | 5.42 µM (active) | 0.971 µM (active) | 4.3 µM (active) | 3.05 µM (active) | – | 15.4 µM (active) | 8.58 µM (active) | 9.63 µM (active) | 6.08 µM (active) | 1.53 µM (active) | 21.7 µM [cytotoxic] (active) | – | – | 1.71 µM (active) | –
7 | Nc1c(Cl)cc(Cl)cc1Cl | inactive | inactive | inactive | inactive | inactive | – | inactive | inactive | inactive | inactive | inactive | inactive | inactive | – | – | – | – | –
8 | CC(C)c1ccc2c(c1)CC[C@H]1[C@](C)(CN)CCC[C@]21C | 38.9 µM (active) | 5.45 µM (active) | 6.11 µM (active) | 5.45 µM (active) | 21.9 µM (active) | 10.9 µM (active) | 12.2 µM (active) | – | 49 µM (active) | – | 24.3 µM (active) | 24.3 µM (active) | 19.3 µM (active) | – | – | – | – | –
9 | CCN1/C(=C/C=C/c2sc3ccccc3[n+]2CC)Sc2ccccc21 | 21.3 µM (active) | 0.0266 µM (active) | 0.0298 µM (active) | 0.0266 µM (active) | 3.01 µM (active) | 1.68 µM (active) | 0.841 µM (active) | – | 10.7 µM (active) | 9.44 µM (active) | 5.96 µM (active) | 0.75 µM (active) | 1.5 µM (active) | – | – | – | 2.98 µM (active) | –
10 | COc1cc(-c2ccc(N=C=O)c(OC)c2)ccc1N=C=O | inactive | inactive | inactive | inactive | inactive | inactive | inactive | inactive | inactive | inactive | inactive | inactive | inactive | – | – | – | – | –
11 | O=c1c(-c2ccccc2)c1-c1ccccc1 | inactive | 3.76 µM (active) | 4.73 µM (active) | 4.73 µM (active) | 21.3 µM (active) | 5.96 µM (active) | 5.31 µM (active) | – | inactive | inactive | – | – | 29.8 µM (active) | 26.8 µM [inconclusive] (active) | inactive | -33.7 | – | –
12 | CNc1ccc(O)cc1 | 54.8 µM (active) | 7.68 µM (active) | 6.1 µM (active) | 10.8 µM (active) | 38.8 µM (active) | – | – | inactive | – | – | 19.3 µM (active) | 61 µM (active) | 15.3 µM (active) | – | – | – | – | –
13 | CCCC(c1cc(C(C)(C)C)c(O)cc1C)c1cc(C(C)(C)C)c(O)cc1C | 11.1 µM (active) | 12.3 µM (active) | 12.3 µM (active) | 12.3 µM (active) | 22.1 µM (active) | 3.9 µM (active) | 3.1 µM (active) | inactive | 19.7 µM (active) | – | 49.2 µM (active) | 27.6 µM (active) | 15.5 µM (active) | – | – | – | – | –
